High-throughput results (PubChem)
Pf growth 48h – P. falciparum growth inhibition at 48 hours (one generation); Potency, µM (highest dose often 28.7 µM), inactives show at the highest dose activity change, negative = inhibition, actives largely listed as inhibitors; P. falciparum luciferase growth in erythrocytes, 48 h; 5.9% of 310,000 active; AID 504832; further: potency means the concentration at half of the fitted maximal effect; on the % scale 0 is the no-effect control and ±100 the full control effect
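Read-out is firefly luciferase luminescence from an integrated reporter in P. falciparum, so falling signal marks reduced parasite growth. Infected erythrocytes were at 2% hematocrit and 0.1% parasitemia (final) in Albumax-supplemented RPMI 1640.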
Pf growth 96h – inhibits malaria parasite growth, 96 h. P. falciparum luciferase reporter growth, 96 h. Potency, µM (titrated, usually from 28.7 µM), without a hit: at the highest dose activity change, negative = inhibition, most hits filed as inhibitors. 6.9% of 320,000 active. AID 504834; further: potency means the concentration at half of the fitted maximal effect; on the % scale 0 is the no-effect control and ±100 the full control effect
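Erythrocytes infected with luciferase-expressing P. falciparum were dispensed at 2% hematocrit and 0.05% parasitemia (final), then incubated with compounds 96 hours at 37 C in 5% CO2. Luminescence after detection reagent addition reported growth.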
HCMV antiviral – blocks human cytomegalovirus replication. HFF cells, HCMV-luciferase reporter, 72 h; active compounds read low. activity change, negative = inhibition, % at 57.5 µM. 4.5% of 410,000 active. AID 1259415; in the data active means activity change below about -60%; inconclusive means no clear call, values can overlap the other calls; inactive means above about -39%; further: on the % scale 0 is the no-effect control and ±100 the full control effect
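Luciferase read-out from HCMV-luciferase-infected HFFs (MOI 1 PFU/cell) 72 h post infection at 37C; compounds added after 16 h cell attachment; activity normalized between buffer-only basal and Salinomycin (10uM) inhibitor controls.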
Shiga inhibitor – blocks Shiga toxin action in Vero cells | Vero cells, Shiga toxin protein synthesis inhibition reporter | inhibition, % at 38.7 µM | 9.2% of 290,000 active; in the data active means inhibition mostly above about 28%, no sharp cut-off; inactive means mostly below about 43%; further: 0% is about no effect
CHX counter – counter-screen hit for Shiga toxin inhibitors, cycloheximide; cell reporter, cycloheximide protein synthesis inhibition counterscreen; max response, %; AID 2314; 12% of 300,000 active; in the data active means max response mostly above about 13%, no sharp cut-off; inactive means mostly below about 14%; further: read at 38.3 µM for the half of the compounds with a filed dose; 0% is about no effect
* = called active by the depositor; ? = inconclusive; nt = not tested or not shown. Most compounds without a hit are left out; they make up all but 20% or so of the library. Unless noted, the call rests on the fitted dose curve; in most records, active means well fitted inhibition curve with a large enough effect; inconclusive means small, poorly fitted or top-dose-only effect, or another doubt; inactive means no such curve, though single readings can be large or run the other way.

SMILES | Pf growth 48h | Pf growth 96h | HCMV antiviral | Shiga inhibitor | CHX counter
O=C(CCl)Nc1cc(-c2ccccc2)nn1-c1ccccc1 | nt | 6.6µM* | -87* | 7 | 28*
CC(C)C(C)NC(=O)COc1ccc(OCc2ccccc2)cc1 (centres undefined) | 10% | -5% | ? | 33 | 19
O=C(Nc1ccccc1-c1nnn(CC(=O)N2CCCc3ccccc32)n1)c1ccco1 | ? | 81% | -18 | 14 | -3
OC(c1ccccc1)c1nc(-c2ccc(F)c(Cl)c2)cs1 (centres undefined) | nt | nt | 0 | nt | nt
Nc1c(C(=O)c2ccccc2)sc2nsc(SCCN3CCOCC3)c12 | -5% | -16% | -21 | 29* | 23*
COC(=O)C/C=C/[C@@H](C)[C@@H](/C=N/OC[C@H]1O[C@H](c2ccccc2)C=C[C@@H]1Oc1ccc(OC)cc1)OC | -67% | ? | nt | -15 | -3
Cc1ccc(Cc2c(C)nc3nc(SCC(=O)NCCCN4CCCCCC4)nn3c2C)cc1 | ? | 10µM* | ? | -4 | -5
COc1cc(C(=S)N2CCOCC2)ccc1OC(=O)c1cc([N+](=O)[O-])c(C)c([N+](=O)[O-])c1 | -1% | 1.7µM* | -5 | -12 | -1
COc1cc(C2NC(=O)NC(C)=C2C(=O)OC2CCCCC2)cc(Br)c1O (centres undefined) | nt | 13µM* | -29 | -9 | -2
COc1ccc(CNC(=O)Nc2cn(CC(C)C)c(=O)c3ccccc23)cc1 | nt | nt | 14 | nt | nt
COCCNC(=O)CSc1ccc(-c2nc3ccccc3[nH]2)cn1 | 35% | ? | 56 | 5 | 10
CCOc1ccc2nc(COC(=O)c3cccc([N+](=O)[O-])c3)c(C(C)=O)[n+]([O-])c2c1 | -1% | -13% | 15 | 2 | -1
O=C(NCC(=O)N1CCN(c2ccc(C(F)(F)F)cn2)CC1)c1ccc(Br)o1 | ? | ? | -31 | nt | nt
Nc1nc(N)nc(-c2cc(F)ccc2O)n1 | ? | ? | -37 | nt | nt
Cc1ccc2c(c1C)NC(=O)CC2c1ccc(Cl)cc1Cl (centres undefined) | nt | nt | -14 | nt | nt
COc1ccc(-c2ccc(C(=O)NCc3ccc(N4CCN(C)CC4)cc3)c3occc23)c(C)c1 | nt | nt | 15 | nt | nt
CC(=O)Nc1ccc(NC(=O)c2ccc(-n3c(C)ccc3C)cc2)cc1 | -14% | ? | -32 | 26 | 13
O=C(c1cc([N+](=O)[O-])ccc1N1CCCCC1)N1CCCC1 | 31% | 7.4µM* | ? | -11 | 1
Cc1ccc(C)c(N2CCN(S(=O)(=O)c3c(C)[nH]c(C)c3C(=O)N3CCCCC3)CC2)c1 | ? | ? | ? | 18 | -1
Cc1ccsc1C(=O)NNC(=O)Nc1ccc(Cl)c(Cl)c1 | 0% | 55% | 19 | 35 | 14
O=C(c1ccccc1)c1cccc(NC(=O)c2ccco2)c1 | 31% | ? | 8 | 60* | 24*
O=C(CCCOc1ccc(Cl)cc1)Nc1ccc(N2CCOCC2)cc1 | -25% | -12% | 36 | 8 | 3
CCOc1ccccc1CN1CCc2nc(N3CCN(c4ccccc4F)CC3)ncc2C1 | nt | nt | -64* | nt | nt
FC(F)C(F)(F)c1cc(-c2ccccc2)n[nH]1 | 51% | 40% | 16 | 29 | 20*
Cc1cc(OCC(=O)Nc2ccc3c(c2)OCCO3)cc(C)c1Cl | 31% | nt | 15 | 33 | -3
SMILES | Pf growth 48h | Pf growth 96h | HCMV antiviral | Shiga inhibitor | CHX counter
Cc1ccc(Sc2c(CO)c(-c3ccccc3)nn2C)cc1 | ? | 2% | -83* | 9 | 12
COc1ccccc1/C=C1\SC(=S)N(CCC(=O)NCCc2ccc(O)cc2)C1=O | ? | ? | -75* | 10 | 21*
Cc1cc(C)c2cc(C(=O)Nc3ccc(C)c(F)c3)[nH]c2c1 | 12µM* | ? | -37 | -10 | -3
Cc1ccc(C)c(Cn2c(=O)n(Cc3ccccc3)c(=O)c3sc4ccccc4c32)c1 | nt | nt | 6 | nt | nt
O=C(NCCCN1CCOCC1)c1cc(S(=O)(=O)N2CCCCC2)ccc1Cl | nt | nt | -12 | nt | nt
CNc1oc(Cc2cccc3ccccc23)nc1C#N | -21% | ? | -23 | -7 | 2
CC(=O)c1cccc(NC(=O)CN2C(=O)CN(C)C(=O)c3ccccc32)c1 | nt | nt | 18 | nt | nt
